The nature of the assay: NCI Yeast Anticancer Drug Screen. Data for the mlh1 strain (AID 171).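 Further: 0% = growth of vehicle-treated control cultures of the same strain.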 The note with it: S. cerevisiae mlh1 strain growth inhibition, hits give high values. The procedure: Growth inhibition of yeast strains with defined genetic alterations is measured as a screen for potential anti-cancer activity. Selected strains with alterations in DNA damage repair or cell cycle control were exposed to compounds and growth inhibition was measured relative to vehicle treated controls. The strain used in this assay is mlh1

Compounds without any hit were thinned out: in the full panel of roughly 79,000, 15% have a hit. Values without a mark were called inactive. Activity calls are given as the source filed them. No stated cut-off is given here; in the data, active means growth inhibition above about 70%; inactive means the rest.

On to `O=C(NNc1ccccc1)C(CCCCNS(=O)(=O)Cc1ccccc1)NS(=O)(=O)Cc1ccccc1` (stereo not given), for which the growth inhibition by setting is: (at 1.2 µM) 1%; (at 3.7 µM) 1%; (at 11.0 µM) 11%; (at 33.0 µM) 32%; (at 100.0 µM) 44%.
As to `O=[N+]([O-])c1ccc(C(c2c[nH]c3ccccc23)c2c[nH]c3ccccc23)cc1`, the growth inhibition was 33% (at 1.2 µM); 98% (active) (at 3.7 µM); 97% (active) (at 11.0 µM); 94% (active) (at 33.0 µM); 90% (active) (at 100.0 µM).
The corresponding values for `COC(=O)C(=O)CC(=O)c1cccc(OC)c1` are -11%, -5%, -3%, 39% and 64%.
Take `CO[C@@]1([C@@H](Cl)c2ccccc2)C(=O)N(C)/C(=C\c2ccccc2)C(=O)N1C`: the growth inhibition is 0% (at 1.2 µM); -2% (at 3.7 µM); -1% (at 11.0 µM); 9% (at 33.0 µM); 67% (at 100.0 µM).
As to `CSc1nc(-c2ccccc2)nc(=[N+]2CCOCC2)s1`, the growth inhibition is -1% (at 1.2 µM); 10% (at 3.7 µM); 35% (at 11.0 µM); 76% (active) (at 33.0 µM); 98% (active) (at 100.0 µM).
`CC1(C)CC(=O)C(/C=N/c2nc(-c3ccc(Br)cc3)cs2)=C(O)C1`: the growth inhibition runs as follows: (at 1.2 µM) 3%; (at 3.7 µM) 5%; (at 11.0 µM) 30%; (at 33.0 µM) 96% (active); (at 100.0 µM) 98% (active).
Regarding `O/N=c1/ccn(O)c2ccccc12`, the growth inhibition runs as follows: (at 1.2 µM) 2%; (at 3.7 µM) 15%; (at 11.0 µM) 30%; (at 33.0 µM) 53%; (at 100.0 µM) 83% (active).
With `CCC(C)(C)c1ccc(Oc2ccccc2)c(N)c1`, the growth inhibition by setting is: (at 1.2 µM) -30%; (at 3.7 µM) -18%; (at 11.0 µM) 95% (active); (at 33.0 µM) 98% (active); (at 100.0 µM) 98% (active).

These data come from PubChem BioAssay (NCI).
